The record followed here is PubChem BioAssay (Tox21).

Experiment [1] is described as follows: qHTS assay to identify small molecule agonists of the RXR signaling pathway - cell viability counter screen (AID 1159529). Also: series mostly up to about 77 µM; nearly all actives have a fitted effect of over 50% in size. In a few lines: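 Luminescence from CellTiter-Glo (30 min, RT) measured viability in the same wells as the beta-lactamase reporter readout. Cells: GeneBLAzer RXR-alpha HEK 293T, 2% charcoal-stripped FBS. Compound exposure 16 hr, 37 C.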
For orientation: Quantitative high-throughput screening tests each substance at several concentrations.

Experiment [2] is described as follows: qHTS assay to identify small molecule antagonists of the retinoid acid receptor (RAR) signaling pathway - cell viability counter screen (AID 1159551). Also: nearly all actives have a fitted effect of over 35% in size. In a few lines:
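Following overnight attachment, C3RL4 reporter cells received DMSO-dissolved compounds and then retinol (1 uM final). Six hours later at 37 C, ATP content was measured by CellTiter-Glo luminescence.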

Experiment [3] is described as follows: qHTS assay to identify small molecule antagonists of the estrogen related receptor (ERR) signaling pathway from Tox21 library - cell viability counter screen (AID 1224834). Also: nearly all actives have a fitted effect of over 30% in size. In a few lines:
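Viability readout (CellTiter-Fluor fluorescence, 30 min at 37 C) multiplexed with the ERR assay; cells treated 17.5 h at 37 C with compounds delivered in DMSO.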

Experiment [4] concerns the target Luciferin 4-monooxygenase (Photinus pyralis) (UniProt P08659). The experiment in a line: qHTS assay to identify small molecule inhibitors of firefly luciferase (AID 1224835). Also: nearly all actives have a fitted effect of over 25% in size. Also: potency is read from the fitted curve at half-maximal effect. As to activity change, negative = inhibition: series mostly up to about 120 µM. In a few lines: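 Inhibition of purified Photinus luciferase is measured by luminescence. Substrate levels (D-luciferin, ATP) sit at their KM values. Each compound is tested in a concentration series.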

The nature of experiment [5]: qHTS assay to identify small molecule agonists of the constitutive androstane receptor (CAR) signaling pathway - cell viability counter screen (AID 1224836). Also: series mostly up to about 92 µM; nearly all actives have a fitted effect of over 45% in size. In short, it runs like this:
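Viability read-out: CellTiter-Fluor fluorescence after 23 h compound exposure at 37 C/5% CO2 in double-stable HepG2-CYP2B6-hCAR cells, with PK11195 present at 0.75 uM final; compounds tested in 15-point titration.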

A short description of experiment [6]: qHTS assay to identify small molecule antagonists of the constitutive androstane receptor (CAR) signaling pathway - cell viability counter screen (AID 1224837). Also: series mostly up to about 92 µM; nearly all actives have a fitted effect of over 45% in size. In short, it runs like this: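 Fluorescence from CellTiter-Fluor served as the viability signal. Human hepatoma HepG2 cells stably bearing hCAR and CYP2B6-2.2kb received compound plus CITCO (50 nM final) for 23 hr.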

Experiment [7] can be described thus: qHTS assay to identify small molecule antagonists of the estrogen related receptor signaling pathway with the pleiotropic PPARgamma coactivator (PGC) from Tox21 10K library - cell viability counter screen (AID 1224840; active = well fitted cell-killing curve with a large enough effect in the repeat runs, not every such curve was filed as active; also: nearly all actives have a fitted effect of over 40% in size). In a few lines:
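Compounds in DMSO, alongside positive and negative controls, were pinned onto PGC/ERR cells (2,000 per well). Exposure lasted 17.5 hours at 37 C, followed by a 30-minute CellTiter-Fluor incubation and fluorescence reading.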

Experiment [8] can be described thus: qHTS assay to identify small molecule agonists of the retinoic acid receptor (RAR) signaling pathway (AID 1159553). In a few lines:
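Cell line C3RL4, RARE luciferase reporter. Treatment: compounds in DMSO, 6 hr, 37 C, 5% CO2, after overnight plating. Detection: luminescence, 30 min RT after reagent.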

Experiment [9] addresses Nuclear receptor subfamily 1 group I member 3 (Homo sapiens) (UniProt Q14994). The experiment in a line: qHTS assay to identify small molecule antagonists of the constitutive androstane receptor (CAR) signaling pathway (AID 1224838).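 Also: HepG2 cells stably expressing hCAR with CYP2B6 luciferase reporter stimulated by CITCO; nearly all actives have a fitted effect of over 40% in size.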 In a few lines:
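Quantitative HTS in double-stable HepG2-CYP2B6-hCAR cells. After 4 h plating, cells get compound (15 concentrations) and CITCO at 50 nM final, incubate 24 h at 37 C, then ONE-Glo luminescence is read.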

The target in experiment [10] is Thyrotropin receptor (Homo sapiens) (UniProt P16473). The experiment in a line: qHTS assay to identify small molecule agonists of the thyroid stimulating hormone receptor (TSHR) signaling pathway (AID 1224843; calls by dose curve; also: nearly all actives have a fitted effect of over 45% in size). In a few lines:
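Screening of the Tox21 10K collection used HEK293 cells engineered with TSHR at 800 cells per well. After a 30-min room-temperature compound exposure, HTRF cAMP reagents were added and fluorescence recorded 1 h later.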

Experiment [11] has as its target Nuclear receptor subfamily 1 group I member 3 (Homo sapiens) (UniProt Q14994). Briefly: qHTS assay to identify small molecule agonists of the constitutive androstane receptor (CAR) signaling pathway (AID 1224839).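 Also: HepG2 cells stably carrying human CAR and a CYP2B6 luciferase reporter; series mostly up to about 92 µM; nearly all actives have a fitted effect of over 15% in size.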 In short, it runs like this:
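Luminescence read-out (ONE-Glo, 30 min, room temperature) from double-stable HepG2-CYP2B6-hCAR cells exposed 24 h to 15-point compound series in presence of 0.75 uM PK11195 final.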

The nature of experiment [12]: qHTS assay to identify small molecule antagonists of the estrogen related receptor signaling pathway with the pleiotropic PPARgamma coactivator (PGC) from Tox21 10K library (AID 1224841; call rule not given here; also: actives are mostly falling curves and most rising ones were filed inactive; nearly all actives have a fitted effect of over 50% in size; also: potency is read from the fitted curve at half-maximal effect; as to activity, negative = inhibition: series mostly up to about 92 µM). In short, it runs like this: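 Compound exposure ran 18 hours at 37 C in PGC/ERR cells (2,000/well) that had first rested 6 hours in a 37 C/5% CO2 incubator. Luciferase activity was then detected with One-Glo after a 30-minute room-temperature step.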

Experiment [13] can be described thus: qHTS assay to identify small molecule agonists of the estrogen related receptor signaling pathway with the pleiotropic PPARgamma coactivator (PGC) from Tox21 10K library (AID 1224842). Also: nearly all actives have a fitted effect of over 15% in size. In short, it runs like this:
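Luminescence from One-Glo (30 min, room temperature) measured after PGC/ERR cells had 18 h at 37 C with pinned compound (23 nL in DMSO). Cells had been seeded at 2,000 per well and pre-incubated 6 h.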

Experiment [14] is described as follows: qHTS assay to identify small molecule antagonists of the retinoic acid receptor (RAR) signaling pathway (AID 1159552; also: nearly all actives have a fitted effect of over 50% in size; also: potency is read from the fitted curve at half-maximal effect). In short, it runs like this: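 Luminescence from a RARE luciferase reporter in C3RL4 cells served as read-out. Cells received compounds together with 1 uM final retinol and incubated 6 hr at 37 C before detection reagent was added for 30 min at room temperature.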

Experiment [15] in a line: qHTS assay to identify small molecule antagonists of the estrogen related receptor (ERR) signaling pathway - cell viability counter screen (AID 1224818).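 Also: series mostly up to about 46 µM; viability measured after 17.5 h of compound exposure.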 In a few lines: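 Here, ERR cells are plated at 2,000 cells per well, allowed 6 h to attach, and treated with compounds in DMSO for 17.5 h at 37 C. CellTiter-Fluor is then added and fluorescence read after 30 min.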
Experiment [16] in a line: qHTS assay to identify small molecule antagonists of the estrogen related receptor signaling pathway with the pleiotropic PPARgamma coactivator (PGC) cell viability counter screen (AID 1224822; also: series mostly up to about 46 µM). In short, it runs like this:
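qHTS format, DMSO compound stocks pin-transferred onto PGC/ERR cells 6 h after plating; 17.5 h exposure at 37 C, then CellTiter-Fluor fluorescence.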

The nature of experiment [17]: qHTS assay to identify small molecule antagonists of the estrogen related receptor (ERR) signaling pathway (AID 1224819;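 also: luminescence from an ERR-driven luciferase reporter measured with One-Glo reagent; series mostly up to about 46 µM; nearly all actives have a fitted effect of over 50% in size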). In short, it runs like this:
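LOPAC library screened for antagonism as reduced One-Glo luminescence in ERR reporter cells (2,000/well). Compounds were added after 6 h pre-incubation and left 18 h at 37C; reading followed a 30 min room-temperature reagent step.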

For experiment [18], the system named is estrogen-related receptor alpha (ERRalpha) with PGC-1alpha coactivator, human. The experiment in a line: qHTS assay to identify small molecule antagonists of the estrogen related receptor signaling pathway with the pleiotropic PPARgamma coactivator (PGC) (AID 1224821; calls by dose curve). In a few lines:
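PGC/ERR reporter cell line, plated 6 h before compound addition, then exposed 18 h at 37 °C. Luciferase activity read by luminescence 30 min after One-Glo addition; decrease indicates antagonism.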

Experiment [19] in a line: qHTS assay to identify small molecule agonists of the estrogen related receptor signaling pathway with the pleiotropic PPARgamma coactivator (PGC) (AID 1224823). In short, it runs like this: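 PGC/ERR reporter cells seeded 6 h, then exposed to compounds (23 nL in DMSO) for 18 h at 37 C. One-Glo luciferase luminescence read after 30 min at room temperature.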

Results filed as inconclusive are left out. A number with no mark means an inactive call. The source made the active and inactive calls. Unless noted, calls follow the shape of the dose curve; as a rule, active = well fitted curve in the direction sought with a large enough effect in the repeat runs; inconclusive = weak or mixed curves; inactive = no such curve, though single readings can be large; an effect the other way counts as inactive or inconclusive.
% is scaled to controls: 0 for no effect and ±100 for the full control effect.

Luciferin 4-monooxygenase (Photinus pyralis), sequence (P08659 whole entry, looked up): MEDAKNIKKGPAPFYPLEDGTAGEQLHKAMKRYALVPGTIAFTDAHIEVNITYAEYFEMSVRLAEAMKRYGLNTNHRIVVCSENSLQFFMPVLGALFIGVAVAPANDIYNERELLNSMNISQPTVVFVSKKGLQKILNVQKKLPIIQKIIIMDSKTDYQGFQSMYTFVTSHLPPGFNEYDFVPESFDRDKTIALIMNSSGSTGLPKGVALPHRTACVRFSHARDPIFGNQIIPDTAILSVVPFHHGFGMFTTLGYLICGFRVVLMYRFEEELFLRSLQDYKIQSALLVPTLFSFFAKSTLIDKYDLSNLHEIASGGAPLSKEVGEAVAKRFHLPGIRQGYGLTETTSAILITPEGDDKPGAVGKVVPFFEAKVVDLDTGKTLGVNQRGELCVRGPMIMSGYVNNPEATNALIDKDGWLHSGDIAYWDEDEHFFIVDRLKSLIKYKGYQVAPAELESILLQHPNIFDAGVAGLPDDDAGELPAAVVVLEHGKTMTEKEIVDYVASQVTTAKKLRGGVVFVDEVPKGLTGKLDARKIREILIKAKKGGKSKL
Nuclear receptor subfamily 1 group I member 3 (Homo sapiens), sequence (Q14994 whole entry, looked up): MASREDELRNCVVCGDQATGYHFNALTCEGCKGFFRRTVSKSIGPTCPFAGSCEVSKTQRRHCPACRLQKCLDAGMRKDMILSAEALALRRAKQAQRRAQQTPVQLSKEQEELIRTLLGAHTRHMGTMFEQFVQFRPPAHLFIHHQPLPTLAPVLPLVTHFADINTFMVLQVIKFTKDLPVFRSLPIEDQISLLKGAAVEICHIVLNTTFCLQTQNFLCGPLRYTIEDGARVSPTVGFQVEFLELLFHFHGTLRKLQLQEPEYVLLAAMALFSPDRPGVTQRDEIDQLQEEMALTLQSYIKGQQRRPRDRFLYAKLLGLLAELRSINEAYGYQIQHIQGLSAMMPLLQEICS
Thyrotropin receptor (Homo sapiens), sequence (P16473 whole entry, looked up): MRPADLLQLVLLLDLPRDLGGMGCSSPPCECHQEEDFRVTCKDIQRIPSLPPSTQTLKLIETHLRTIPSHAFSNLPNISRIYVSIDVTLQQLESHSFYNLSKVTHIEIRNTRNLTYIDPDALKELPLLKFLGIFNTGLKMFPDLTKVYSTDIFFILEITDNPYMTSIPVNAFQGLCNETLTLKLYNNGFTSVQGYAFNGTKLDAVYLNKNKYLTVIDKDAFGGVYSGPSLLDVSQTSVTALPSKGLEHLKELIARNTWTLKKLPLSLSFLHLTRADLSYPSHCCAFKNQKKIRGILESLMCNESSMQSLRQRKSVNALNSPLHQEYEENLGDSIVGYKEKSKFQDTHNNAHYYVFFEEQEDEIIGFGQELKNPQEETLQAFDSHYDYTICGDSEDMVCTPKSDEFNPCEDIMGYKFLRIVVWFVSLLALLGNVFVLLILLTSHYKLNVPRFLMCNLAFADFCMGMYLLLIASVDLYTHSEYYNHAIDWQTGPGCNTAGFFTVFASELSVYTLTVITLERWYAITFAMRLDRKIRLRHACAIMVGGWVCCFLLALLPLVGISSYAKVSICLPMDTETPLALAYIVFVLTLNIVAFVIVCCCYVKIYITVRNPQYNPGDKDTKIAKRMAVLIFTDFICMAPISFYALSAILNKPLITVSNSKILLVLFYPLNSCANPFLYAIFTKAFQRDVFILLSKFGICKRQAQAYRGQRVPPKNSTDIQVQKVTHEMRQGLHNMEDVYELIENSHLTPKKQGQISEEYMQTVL

For `Cc1ccc(N)c(C)c1`, the Potency result in experiment [1], in experiment [2], in [3], in experiment [4], in experiment [5] and in [6] was “inactive” each time. Also, the Potency result in experiment [7] was “inactive”.
With `CCCCCCCCCCCCN=C(N)N`, the activity change, negative = cytotoxicity in experiment [1] was -15.3% [at 2.72 µM]; in experiment [2], 2.05% [at 3.27 µM]; in experiment [6], -5.88% [at 3.26 µM]. Moreover, the values for the activation in [8] and in [10] were -2.89% [at 3.75 µM] and 5.05% [at 3.27 µM], respectively. Further, the viability change, negative = cytotoxic in experiment [3] was 1.13% [at 3.27 µM]; in experiment [5], 0.263% [at 3.27 µM]; in experiment [7], 2.19% [at 3.27 µM]. For the same compound, the activity change, negative = inhibition in experiment [4] is 0.224% [at 4.07 µM]. Besides, the activity, negative = inhibition in experiment [9] is 9.02% [at 3.26 µM].
For `NCCc1cc(O)c(O)cc1O`, the Potency result in experiment [1], in experiment [2], in experiment [3], in experiment [4], in [5] and in experiment [6] was “inactive” in each case. The Potency result in experiment [9], in experiment [11] and in experiment [7] was “inactive” each time.
Regarding `C=C(Cl)Cl`, the Potency entry in experiment [1], in experiment [2], in experiment [8], in [3], in [4] and in experiment [5] was “inactive” in each case. Further, the Potency entry in [6], in [9], in [11], in experiment [7], in [12] and in [13] was “inactive” each time. Also, the Potency result in experiment [10] is “inactive”.
Turning to `C1CCNCC1`, the Potency result in [1], in experiment [2], in experiment [14], in experiment [3], in experiment [4] and in experiment [5] was “inactive” each time. Moreover, the Potency entry in experiment [6], in experiment [7] and in experiment [10] was “inactive” throughout.
Take `CCOC(=O)c1cn2nc(OP(=S)(OCC)OCC)cc2nc1C`: the Potency result in [1], in [2], in [14], in experiment [4], in experiment [5] and in experiment [6] was “inactive” each time. The Potency entry in experiment [7] and in experiment [13] was “inactive” throughout. In addition, the Potency in experiment [12] is 43.3 µM (active).
As to `CCNC(=O)NC(=O)/C(C#N)=N/OC`, the Potency result in experiment [1], in experiment [2], in [8], in experiment [3], in experiment [4] and in [6] was “inactive” throughout. Also, the Potency result in experiment [9], in experiment [11], in experiment [7], in [12] and in experiment [13] was “inactive” throughout.
Consider `C=CCOCC1CO1` (stereo unspecified), for which the Potency entry in [1], in experiment [2], in [3], in experiment [4], in experiment [5] and in experiment [6] was “inactive” in each case. In addition, the Potency entry in [9], in [11], in experiment [7], in experiment [12], in experiment [13] and in experiment [10] was “inactive” throughout.
With `CC(Oc1cc(Cl)c(Cl)cc1Cl)C(=O)O` (stereo unspecified), the Potency result in [1], in experiment [2], in experiment [3], in experiment [4], in experiment [5] and in [6] was “inactive” throughout. The Potency result in [9], in [11], in experiment [7] and in [10] was “inactive” throughout.
In the case of `C#CC(O)(C=CCl)CC` (stereo unspecified), the Potency entry in experiment [1], in experiment [2], in [14], in experiment [3], in [4] and in experiment [5] was “inactive” each time. Also, the Potency result in [7] and in experiment [10] was “inactive” each time.
Regarding `COC1=CC(=O)O[C@@H](/C=C/c2ccc3c(c2)OCO3)C1`, the Potency result in [1], in [2], in experiment [3], in experiment [6], in experiment [7] and in experiment [13] was “inactive” each time. For the same compound, in experiment [10], the Potency entry is “inactive”. In addition, the Potency is 8.27 µM (active) in experiment [14], 60.6 µM (active) in [4] and 18.5 µM (active) in experiment [12].
For `COc1cc(CC(C)N)c(OC)cc1Br` (stereo unspecified), the Potency result in [1], in experiment [2], in [14], in [4], in experiment [5] and in experiment [13] was “inactive” each time.
For the compound `COc1ccccc1N1CCNCC1`, the Potency result in [1], in experiment [2], in experiment [3], in [4], in [5] and in experiment [6] was “inactive” throughout. Besides, the Potency result in [7] is “inactive”. The compound was classed as inactive in experiment [15] and in experiment [16].
Regarding `CCC1(C2=NCCN2)Cc2ccccc2O1` (stereo unspecified), the Potency result in [1], in [2], in experiment [3], in experiment [4], in experiment [5] and in experiment [7] was “inactive” throughout. The Potency entry in experiment [12], in experiment [13] and in experiment [10] was “inactive” throughout. Moreover, the result in [15], in experiment [17], in [18], in experiment [16] and in experiment [19] was inactive.
In the case of `COC(=O)Cc1ccccc1`, the Potency result in [1], in [2], in experiment [14], in [3], in experiment [4] and in experiment [6] was “inactive” each time. Besides, the Potency entry in experiment [9], in experiment [11] and in [7] was “inactive” each time.
